The values below come from PubChem BioAssay.

A short description of experiment [1]: liver-stage malaria parasite growth inhibition, primary screen, cell-based, HepG2, luciferase luminescence, HepG2 viability (AID 624349; in the data active means parasite load remaining mostly below about 12%, no sharp cut-off; inactive means mostly above about 10%;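 further: 100% = mean of DMSO negative control wells on the same plate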). As to conditions: P. berghei liver stage in HepG2, luciferase luminescence, concentration not given here; parasite load remaining: stronger effect = lower value; viability: measured here: HepG2 viability without parasites.
For experiment [2], the system named is Hepatitis C virus NS3 helicase. Briefly: HCV NS3 helicase inhibitors, primary screen, biochemical, fluorescence polarization, LOPAC1280 library (AID 687035; in the data active means inhibition above about 37%). The settings on record: Purified HCV NS3 helicase, Cy5-dT15 ssDNA binding fluorescence polarization; stronger effect = higher value; concentration not given here. (In general: Fluorescence polarisation rises when a labelled molecule tumbles more slowly, as on binding a larger partner.)

Experiment [3] in a line: Cy5 fluorescence quenching or enhancement artefacts, artefact control for HCV NS3 helicase inhibitor project, biochemical, LOPAC1280 (AID 687037; call rule not given here). As to conditions: Cy5-DNA-NS3h complex fluorescence interference counterscreen. On the technique in general: A counterscreen serves to expose hits that act by an unwanted route or on another target.
Experiment [4] can be described thus: Cy5 fluorescence interference with SSB-bound oligo, artefact control for HCV NS3 helicase inhibitor project, biochemical, NIH Clinical Collection, E. coli SSB (AID 743268; call rule not given here).
Experiment [5] concerns Hepatitis C virus NS3 helicase. Briefly: HCV NS3 helicase inhibitors, primary screen, biochemical, fluorescence polarization, NIH Clinical Collection (AID 743270; call rule not given here). As to conditions: NS3 helicase binding to Cy5-dT15 DNA, stronger effect = higher value, concentration not given here.
The target of experiment [6] is Single-stranded DNA-binding protein (Escherichia coli (strain K12)) (UniProt P0AGE0). Briefly: E. coli SSB displacement from DNA, counter-screen for HCV NS3 helicase inhibitor project, biochemical, fluorescence polarization, NIH Clinical Collection (AID 743271; in the data active means inhibition above about 28%). The settings on record: stronger effect = higher value, concentration not given here.
The nature of experiment [7]: fluorescence interference in NS3h assay format, artefact control for HCV NS3 helicase inhibitor project, biochemical, NIH Clinical Collection (AID 743272; call rule not given here;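 further: HCV NS3 helicase with a Cy5 labelled single stranded DNA probe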). The settings on record: fluorescence interference counterscreen, stronger effect = lower value.
Experiment [8] in a line: stimulators of nuclear beta-catenin in C2C12, primary screen, imaging, WNT3A-conditioned medium, mouse C2C12, NPC library (AID 1117326; in the data active means nuclear beta-catenin stimulation mostly above about 4.2%, no sharp cut-off; inactive means mostly below about 10%). As to conditions: stronger effect = higher value.
A short description of experiment [9]: stimulators of insulin release from INS-1E, primary screen, cell-based, 5 mM glucose, NPC library (AID 1117329;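 active means compound raises insulin release from rat beta cells at 5 mM glucose, no numeric limit stated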). The settings on record: rat INS-1E insulin secretion, at 10 µM, stronger effect = higher value.
Experiment [10] is described as follows: growth inhibition of GSK3B-pretreated HCT116 cells – cell-based, CellTiter-Glo, 0.2 to 20 µM (AID 1117336;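 active means compounds lowering colon cancer cell viability after pretreatment blocking the GSK3B kinase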). As to conditions: HCT116 viability after GSK3B inhibitor, at 20 µM, stronger effect = higher value. In general terms: ATP-based viability assays read luminescence as a measure of living cells.
The nature of experiment [11]: inhibition of endothelial tube formation, primary screen, imaging, VEGF stimulated, CD31 staining, tube area, NPC library (AID 1117340). The settings on record: VEGF-stimulated ADSC/ECFC co-culture, at 10 µM, stronger effect = higher value.
Experiment [12] in a line: glucagon-like peptide 1 release enhancers, primary assay, NCI-H716 cell line, NPC library (AID 1117341;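 active means compound raises GLP1 secretion from the human gut endocrine cells, with no numeric limit stated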). As to conditions: NCI-H716 cells, at 10 µM, stronger effect = higher value.
Experiment [13] is described as follows: HCT116 colon cancer cell growth inhibition, primary screen, CellTiter-Glo luminescence, NPC library (AID 1117342;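 active means compounds that lower survival of HCT116 colon cancer cells in the luminescence readout, no numeric limit stated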). As to conditions: at 20 µM (top of the series).
Experiment [14] is described as follows: CellTiter-Glo luminescent readout of SW480 viability loss, NPC library primary (AID 1117343;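 active means compounds that lower viability of the colon cancer cells in the luminescence readout, with no numeric limit stated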). As to conditions: CellTiter-Glo luminescence; at 20 µM (top of the series).
Experiment [15] is described as follows: decreased DLD-1 cellular survival, CellTiter-Glo luminescent readout, NPC compound collection, primary HTS (AID 1117346;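 active means compounds that lower survival of DLD-1 colon cancer cells in the luminescence readout, no cutoff given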). As to conditions: DLD-1 viability, CellTiter-Glo luminescence; at 20 µM (top of the series).
Experiment [16] concerns the target Calcium-dependent protein kinase 1 (Plasmodium falciparum (isolate 3D7)) (UniProt P62344). Briefly: PfCDPK1 kinase inhibitors, biochemical, TCAMS library (AID 1159585; cut-off not given, nearly all actives have IC50 up to about 0.98 µM;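 further: inhibitors leave more ATP so luminescence rises with inhibition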). The settings on record: recombinant PfCDPK1, Kinase-Glo ATP depletion luminescence.
For experiment [17], the target named is Plasmodium falciparum protein kinase 6 (PK6, PF3D7_1337100) (UniProt Q8IDW1). Briefly: PfPK6 kinase inhibitors, biochemical, TCAMS library (AID 1159586; call rule not given here). The settings on record: recombinant PfPK6, Kinase-Glo ATP depletion luminescence.

The structures appear in SMILES notation. Where “and” joins values, the source holds several entries; their conditions need not be identical. Equal values may be shown once. For part of these data: Results with a measured potency or affinity are listed apart. Calls of active or inactive are those of the source.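 How the source made its calls, unless noted: active means compound that reduces growth-factor-driven endothelial tube area in a mixed cell culture, no cutoff stated; inactive means the rest.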

Chain of Calcium-dependent protein kinase 1 (Plasmodium falciparum (isolate 3D7)) (P62344 whole entry, looked up): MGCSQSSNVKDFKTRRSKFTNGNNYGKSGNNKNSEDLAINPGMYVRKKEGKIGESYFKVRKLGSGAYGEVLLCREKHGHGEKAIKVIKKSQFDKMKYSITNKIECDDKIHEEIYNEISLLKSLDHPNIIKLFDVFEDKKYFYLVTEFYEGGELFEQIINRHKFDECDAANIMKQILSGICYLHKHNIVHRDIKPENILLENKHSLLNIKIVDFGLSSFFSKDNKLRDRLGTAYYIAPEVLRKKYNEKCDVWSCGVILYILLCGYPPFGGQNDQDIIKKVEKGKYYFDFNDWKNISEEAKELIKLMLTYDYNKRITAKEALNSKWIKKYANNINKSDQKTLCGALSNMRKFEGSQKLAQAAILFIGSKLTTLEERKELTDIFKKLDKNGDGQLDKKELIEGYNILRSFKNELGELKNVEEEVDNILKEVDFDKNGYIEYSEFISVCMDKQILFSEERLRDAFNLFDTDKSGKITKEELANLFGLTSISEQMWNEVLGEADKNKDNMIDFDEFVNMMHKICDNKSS
Chain of Plasmodium falciparum protein kinase 6 (PK6, PF3D7_1337100) (Q8IDW1 1-305): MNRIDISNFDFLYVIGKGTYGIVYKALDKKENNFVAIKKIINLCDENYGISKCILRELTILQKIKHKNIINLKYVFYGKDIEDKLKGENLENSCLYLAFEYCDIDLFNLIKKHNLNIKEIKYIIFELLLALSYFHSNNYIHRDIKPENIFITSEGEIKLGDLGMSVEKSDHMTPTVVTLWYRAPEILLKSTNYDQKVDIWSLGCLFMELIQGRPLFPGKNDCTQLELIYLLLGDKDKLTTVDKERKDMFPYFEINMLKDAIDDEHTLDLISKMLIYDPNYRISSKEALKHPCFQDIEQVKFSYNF

The term viability denotes a read-out of living cells in per cent, often relative to untreated cells. As a reminder, the inhibition is the drop in the measured response relative to a control, in per cent. In the case of `Brc1c(NC2=NCCN2)ccc2nccnc12`, in [1], the parasite load remaining was 54.7% (inactive). The viability in experiment [1] was found to be 94.9%. For the same compound, the inhibition in experiment [2] was -3% (inactive); in [5], -5.91% (inactive); in experiment [6], -3.53% (inactive). In experiment [3], the fluorescence ratio (interference) was 1 (inactive). Besides, the fluorescence ratio was 1.04 (inactive) in experiment [4] and 0.99 (inactive) in experiment [7]. The nuclear beta-catenin stimulation in experiment [8] (at 10 µM) is 0.3% (inactive); in experiment [8] (stimulation, at 2 µM), -0.6%. Also, in experiment [9], the insulin secretion stimulation was 0.4% (inactive). The viability decrease in [10] is 27% (inactive). Besides, the tube area decrease in experiment [11] was -5.2% (inactive). The GLP1 secretion stimulation in experiment [12] was -3.1% (inactive). Further, the inhibition of viability in [13] was 15.1% (inactive). Further, the viability decrease (inhibition) in [14] is 7.7% (inactive); in experiment [15] it was -3.7% (inactive).

Regarding `O=NN(CCCl)C(=O)NC1CCCCC1`, the parasite load remaining in experiment [1] was 11.7% (inactive). Also, the viability in [1] was 78%. Besides, the nuclear beta-catenin stimulation is 11.8% (inactive) in experiment [8] (at 10 µM) and 3.7% in experiment [8] (stimulation, at 2 µM). Besides, in [9], the insulin secretion stimulation is -0.3% (inactive). In addition, the viability decrease in experiment [10] was 11.8% (inactive). For the same compound, the tube area decrease in [11] was 56.7% (active). Also, the GLP1 secretion stimulation in experiment [12] is -0.1% (inactive). Also, the inhibition of viability in experiment [13] is -0.2% (inactive). In addition, the viability decrease (inhibition) in experiment [14] is 57.8% (active); in [15], 3.5% (inactive).

In the case of `C[C@@H]1CN(c2c(F)c(N)c3c(=O)c(C(=O)O)cn(C4CC4)c3c2F)C[C@H](C)N1`, the parasite load remaining in experiment [1] was 16.6% (inactive). Also, in experiment [1], the viability worked out at 70%. Besides, the nuclear beta-catenin stimulation is -1.1% (inactive) in experiment [8] (at 10 µM) and -1.1% in [8] (stimulation, at 2 µM). Besides, in experiment [9], the insulin secretion stimulation was 2.1% (inactive). In addition, the viability decrease in experiment [10] was 13.2% (inactive). Besides, the tube area decrease in [11] is -14.6% (inactive). Moreover, the GLP1 secretion stimulation in experiment [12] is 0.3% (inactive). Moreover, in experiment [13], the inhibition of viability was 23.4% (inactive). In addition, the viability decrease (inhibition) is -0.6% (inactive) in experiment [14] and -18.8% (inactive) in experiment [15].

Consider `Oc1ccc(OCc2ccccc2)cc1`, for which, in experiment [1], the parasite load remaining is 144% (inactive). Moreover, the viability in experiment [1] stood at 102%. The nuclear beta-catenin stimulation in experiment [8] (at 10 µM) is 2.5% (inactive); in experiment [8] (stimulation, at 2 µM) it was 1.1%. The insulin secretion stimulation in [9] was -0.6% (inactive). Also, in experiment [10], the viability decrease is -36.6% (inactive). Besides, in experiment [11], the tube area decrease is 0.5% (inactive). In addition, the GLP1 secretion stimulation in [12] was 2.7% (inactive). Moreover, in [13], the inhibition of viability was -6.37% (inactive). Also, the viability decrease (inhibition) is 5.3% (inactive) in experiment [14] and 4.6% (inactive) in [15].

For the compound `CCOc1ccc2nc3cc(N)ccc3c(N)c2c1`, the nuclear beta-catenin stimulation is 9.5% (inactive) in [8] (at 10 µM) and 0.7% in experiment [8] (stimulation, at 2 µM). For the same compound, the insulin secretion stimulation in experiment [9] is 3.5% (inactive). Besides, in experiment [10], the viability decrease is 81.2% (active). The tube area decrease in [11] is 73.3% (active). The GLP1 secretion stimulation in experiment [12] is 8.6% (inactive). The inhibition of viability in experiment [13] was 70.6% (active). The viability decrease (inhibition) in experiment [14] was 121% (active); in experiment [15] it was 47.2% (inactive). Also, the result in experiment [16] and in experiment [17] was inactive.

Regarding `O=P(O)(O)C(O)(Cc1cccnc1)P(=O)(O)O`, the parasite load remaining in experiment [1] is 12.3% (inactive) and 1.41% (inactive). For the same compound, the viability in experiment [1] was 96.3% and 95%. The nuclear beta-catenin stimulation was -1.2% (inactive) in experiment [8] (at 10 µM) and -0.8% in [8] (stimulation, at 2 µM). The insulin secretion stimulation in [9] is -1.8% (inactive). Also, the viability decrease in [10] was 5.7% (inactive). Also, the tube area decrease in experiment [11] was 18.1% (inactive). Besides, the GLP1 secretion stimulation in [12] was 0.1% (inactive). The inhibition of viability in experiment [13] is 5.33% (inactive). Besides, the viability decrease (inhibition) in experiment [14] is -18.5% (inactive); in [15], -4.9% (inactive).
